The results in this text go back to PubChem BioAssay.

As usually defined, the inhibition is the change of the read-out against control, counted positive when it falls.

Assay [1] deals with Tumor necrosis factor receptor superfamily member 10B (Homo sapiens) (UniProt O14763). Kind of assay: viability loss of caspase-8 NB7 cells with TRAIL – with/without TRAIL, luminescence panel, confirmation (AID 651596). The following applies: NB7 neuroblastoma + caspase-8, TRAIL sensitization, NB7 Caspase-8, with TRAIL, mean of runs, at 10 µM, stronger effect = higher value.
Assay in assay [2]: as above
The following applies: NB7 neuroblastoma + caspase-8, without TRAIL, NB7 Caspase-8, without TRAIL, mean of runs, at 10 µM.

Assay [3] deals with Tumor necrosis factor receptor superfamily member 10B (Homo sapiens) (UniProt O14763). Kind of assay: compound enhancement of TRAIL-induced cell killing – NB7 cells plus caspase-8, luminescence, panel, dose response (AID 652002). The following applies: NB7 neuroblastoma +caspase-8, TRAIL sensitization, luminescence viability, NB7+Caspase-8, with TRAIL, run 1; at 12.5 µM (top of the series).

The target is the same in assay [4]. Described as above. The note with it: NB7 neuroblastoma +caspase-8, TRAIL sensitization, luminescence viability, NB7+Caspase-8, with TRAIL, run 2; at 12.5 µM (top of the series).
Assay in assay [5]: as above
The following applies: NB7 neuroblastoma +caspase-8, no TRAIL, compound-alone cytotoxicity counter-screen, luminescence viability, NB7+Caspase-8, run 1; at 12.5 µM (top of the series). (The purpose of a counterscreen is to sort out artefacts and off-target activity.)

Assay in assay [6]: as above
The note with it: NB7 neuroblastoma +caspase-8, no TRAIL, compound-alone cytotoxicity counter-screen, luminescence viability, NB7+Caspase-8, run 2; at 12.5 µM (top of the series).

The target in assay [7] is 72 kDa type IV collagenase (Homo sapiens) (UniProt P08253). As to the kind of experiment: human MMP-2 inhibitors, single-point check – biochemical, fluorescence, single concentration, counter-screen for CSN deneddylation inhibitor project, confirmation (AID 720655;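 active = corrected plate-normalized z-score of 5 or more, or -5 or less, or inhibition of 15% or more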;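 also: plate controls were DMSO wells with enzyme for no effect and buffer wells lacking MMP-2 for full effect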). The following applies: recombinant MMP-2, FRET substrate fluorescence, 60 min; at 16.6 µM.
In a further assay the target is Prothrombin (Bos taurus) (UniProt P00735). Kind of assay: thrombin cleavage blockers, FP readout – biochemical, fluorescence polarization, single concentration, counter-screen for CSN deneddylation inhibitor project, confirmation (AID 720656;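 active = inhibition at or above a set limit, with a fluorescence interference ratio between 0.5 and a set maximum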). The note with it: bovine thrombin cleavage of Ub4-pepOG, at 16.6 µM, stronger effect = higher value. (In general: Fluorescence polarisation rises when a labelled molecule tumbles more slowly, as on binding a larger partner.)

The other results are listed elsewhere or left out. Active and inactive are the calls of the source. Rule as the data show it, unless noted: active = activity above about 50%; inactive = the rest.

Sequence of Tumor necrosis factor receptor superfamily member 10B (Homo sapiens) (O14763 whole entry, looked up): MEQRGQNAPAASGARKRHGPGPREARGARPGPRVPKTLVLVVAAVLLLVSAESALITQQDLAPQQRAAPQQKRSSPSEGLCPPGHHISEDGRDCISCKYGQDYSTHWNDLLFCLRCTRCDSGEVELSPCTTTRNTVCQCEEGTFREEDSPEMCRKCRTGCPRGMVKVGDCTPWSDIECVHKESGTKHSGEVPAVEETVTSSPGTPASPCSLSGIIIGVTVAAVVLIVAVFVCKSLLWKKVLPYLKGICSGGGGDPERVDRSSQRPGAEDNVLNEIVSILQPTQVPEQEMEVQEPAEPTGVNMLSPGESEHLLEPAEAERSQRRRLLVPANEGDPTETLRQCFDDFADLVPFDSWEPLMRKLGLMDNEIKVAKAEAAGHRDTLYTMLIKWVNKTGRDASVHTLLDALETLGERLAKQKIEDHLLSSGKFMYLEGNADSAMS
Sequence of Prothrombin (Bos taurus) (P00735 whole entry, looked up): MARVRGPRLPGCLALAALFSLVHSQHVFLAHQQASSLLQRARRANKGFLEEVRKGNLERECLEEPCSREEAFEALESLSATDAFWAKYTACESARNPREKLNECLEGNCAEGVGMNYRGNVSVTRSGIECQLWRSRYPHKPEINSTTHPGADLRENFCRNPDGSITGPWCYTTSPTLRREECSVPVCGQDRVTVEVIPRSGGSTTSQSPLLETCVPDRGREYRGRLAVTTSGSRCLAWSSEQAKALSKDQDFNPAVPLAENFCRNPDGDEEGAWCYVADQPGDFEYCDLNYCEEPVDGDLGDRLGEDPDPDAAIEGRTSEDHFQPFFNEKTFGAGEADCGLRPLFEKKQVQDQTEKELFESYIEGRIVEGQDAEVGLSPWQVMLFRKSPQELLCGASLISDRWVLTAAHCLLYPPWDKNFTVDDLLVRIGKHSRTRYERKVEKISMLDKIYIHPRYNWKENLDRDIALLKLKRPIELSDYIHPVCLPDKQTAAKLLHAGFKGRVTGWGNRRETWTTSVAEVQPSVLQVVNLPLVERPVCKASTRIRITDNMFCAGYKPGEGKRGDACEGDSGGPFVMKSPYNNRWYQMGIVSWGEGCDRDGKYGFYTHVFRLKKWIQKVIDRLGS
Sequence of 72 kDa type IV collagenase (Homo sapiens) (P08253 whole entry, looked up): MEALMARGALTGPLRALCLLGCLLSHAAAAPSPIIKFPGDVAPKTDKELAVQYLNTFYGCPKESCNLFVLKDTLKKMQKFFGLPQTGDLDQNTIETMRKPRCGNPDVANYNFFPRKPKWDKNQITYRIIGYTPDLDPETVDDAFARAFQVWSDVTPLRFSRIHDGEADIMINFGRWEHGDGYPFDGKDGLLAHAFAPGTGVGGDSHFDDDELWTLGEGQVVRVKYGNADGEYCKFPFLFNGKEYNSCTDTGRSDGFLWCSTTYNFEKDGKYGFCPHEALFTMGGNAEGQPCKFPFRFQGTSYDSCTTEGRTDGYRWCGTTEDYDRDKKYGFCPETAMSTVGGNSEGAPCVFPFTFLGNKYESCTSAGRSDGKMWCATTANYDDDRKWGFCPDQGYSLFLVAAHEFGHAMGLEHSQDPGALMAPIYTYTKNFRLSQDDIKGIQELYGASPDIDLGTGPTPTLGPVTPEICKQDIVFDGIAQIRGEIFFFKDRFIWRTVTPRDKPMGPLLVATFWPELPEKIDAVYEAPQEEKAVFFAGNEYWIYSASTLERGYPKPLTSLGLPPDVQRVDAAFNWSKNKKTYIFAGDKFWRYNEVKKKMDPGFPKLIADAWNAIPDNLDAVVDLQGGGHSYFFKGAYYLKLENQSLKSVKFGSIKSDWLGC

Turning to `Oc1ccc(-[n+]2c(-c3ccccc3)cc(-c3ccccc3)cc2-c2ccccc2)cc1`, the results for the activity in assay [1] and in assay [2] were 90.3% and 59.6%, respectively.
For `CCOC(=O)[C@]12Cc3cc(Cl)ccc3[C@H]1N(C(C)C)C(=O)c1ccccc12` the same measures were 79.3% and 85.9%.
Take `C[C@]12CCC3C(CCC4=CC(O)CC[C@@]43/C=N/O)C1(O)CCC2C1=CC(=O)OC1` (some centres undefined): the activity stood at 87% in assay [1] and 92.3% in assay [2].
In the case of `CC(C)(C)n1cc(C(=O)c2ccc3ccccc3c2O)cn1`, the activity in assay [1] was found to be 55.8%; in assay [2] it was 51%.
Consider `CNC(=O)Oc1cccc(-c2cn3cc(Cl)ccc3n2)c1`, for which the activity in assay [1] stood at 86.8%; in assay [2] it was 83%.
For `ClCCN(CCCl)c1ccc(-n2cnc3c(Cl)ncnc32)cc1` the same measures were 96.3% and 98.2%.
The corresponding values for `Cc1nc2cc(C(F)(F)F)ccc2n1C1CCN(Cc2nnnn2Cc2ccc3c(c2)OCO3)CC1` are 53% and 54.3%.
Consider `CC1OC(OC2C=C3CCC4C(CCC5(C)C(c6ccc(=O)oc6)CCC45O)C3(C)CC2)C(O)C(OC2OC(CO)C(O)C(O)C2O)C1O` (centres undefined), for which the activity in assay [1] stood at 83.1%; in assay [2], 91.9%.
For `NC(=O)c1cn(C2OC(CO)C(O)C2O)c2ncnc(N)c12` (centres undefined) the same measures were 56.3% and 81.3%.
For `O=[N+]([O-])c1ccc(Cl)c([N+](=O)[O-])c1`, the activity in assay [1] was -3.27%; in assay [2], 54.8%.
The corresponding values for `CCOC(=O)[C@]12Cc3cc(OC)ccc3[C@H]1N(C(C)C)C(=O)c1cc(OC)ccc12` are 28% and 45%.
With `CC(C)CCn1c(=O)c(C(=O)Nc2ccccc2S(N)(=O)=O)c(O)c2ccccc21`, the activity was determined as 55.4% in assay [1] and 45.3% in assay [2]. Moreover, the activity, % sensitization in assay [3] was -2.11%; in assay [4], -8.54%; in assay [5], -27.8%; in assay [6], -20%.
With `Cc1ccc(NC(=O)CN2C(=O)CN=C(c3ccccc3)c3cc(Cl)ccc32)cc1`, the activity is 78.1% in assay [1] and 85% in assay [2].
The corresponding values for `CCOC(=O)[C@]12Cc3c(cc(OC)c(OC)c3OC)[C@H]1N(C1CCCCC1)C(=O)c1ccccc12` are 95.8% and 98%.
`C[C@]12CC[C@H]3C(CCC4(O)CC(O)CC[C@]34C=O)C1=CC[C@H]2c1ccc(=O)oc1` (some centres undefined): the activity in assay [1] was found to be 70.2%; in assay [2], 55.2%.
On to `CCOc1ccc(-c2c(C)n(-c3ccc(OCC)cc3)c3[n+]2CCCCC3)cc1`, for which the values for the activity in assay [1] and in assay [2] were 61% and 63%, respectively.
As to `COC(=O)[C@@H]1[C@@H](C(=O)OC)C2(c3ccccc3-c3ccccc32)N(c2ccc(Cl)cc2)N1C#N`, the activity in assay [1] is 96.8%; in assay [2] it was 99.2%.
Take `COc1ccc2nc(-c3ccc(CN4CCC(n5c(=O)[nH]c6ccccc65)CC4)cc3)c(-c3ccccc3)nc2c1`: the activity in assay [1] came out at 39.8%; in assay [2], 24.9%.
For the molecule `CN(C)CC(C(=O)Cc1ccccc1)c1ccccc1` (centres undefined), the activity in assay [1] worked out at 37.9%; in assay [2], 96.3%.
Consider `CCCCCN1C(=O)c2cc(OC)ccc2[C@@]2(C(=O)OCC)Cc3cc(Cl)ccc3[C@@H]12`, for which the activity in assay [1] worked out at 87.2%; in assay [2], 92.8%.
Regarding `COc1ccc(-[n+]2c(-c3ccccc3)cc(-c3ccc(C)cc3)cc2-c2ccccc2)cc1`, the results for the activity in assay [1] and in assay [2] were 74.3% and 64.8%, respectively.
Turning to `CC(=O)OC[C@]12CCC(C)=C[C@H]1O[C@@H]1[C@H](O)[C@@H](OC(C)=O)[C@@]2(C)[C@]12CO2`, the values for the activity in assay [1] and in assay [2] were 95.1% and 97.4%, respectively.
The corresponding values for `CC(C)(O)/C=C/C(=O)C(C)(O)C1C(O)CC2(C)C3CC=C4C(C=C(O)C(=O)C4(C)C)C3(C)C(=O)CC12C` (centres undefined) are 46.5% and 81.1%.
The corresponding values for `CNC(=O)Oc1ccc(-c2cn3cc(Cl)ccc3n2)cc1` are 85.8% and 84.1%.
With `COc1ccc(N2C(=O)/C(=C/c3ccco3)C(=O)NC2=S)cc1`, the inhibition is 38.2% (active) in assay [7] and 24.5% (active) with Prothrombin (Bos taurus).
